From PubChem BioAssay
An excerpt weighted towards active compounds, which were near 2.4% of everything screened.
Pol eta inh – DNA polymerase eta (human) inhibition. Q9Y253. recombinant Pol eta, fluorescent DNA replication assay. Potency, µM (top dose mostly 114 µM), most hits filed as inhibitors. 390,000 compounds, 1.2% hits
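Pol eta at 10 nM preincubated with compounds 15 min at room temperature; reaction started with fluorescent substrate (50 nM final) and read kinetically at 0 and 10 min.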
WRN inhibitor – inhibitors of human WRN helicase; WRN helicase unwinding, fluorescent forked duplex, kinetic; AID 651768; Potency, µM (series often up to 114 µM), usual class: inhibitors; Q14191; 360,000 compounds, 0.46% hits; further: nearly all actives have a fitted effect of over 55% in size
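Screening of the MLSMR collection measured strand separation of a quenched forked DNA duplex (100 nM) by 20 nM WRN with 2 mM ATP, all final. Compounds were preincubated with enzyme 15 min at room temperature.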
POLI inh – DNA polymerase iota (human) inhibition; Q9UNA4; Pol iota fluorescent replication assay, 10 min; Potency, µM (highest dose often 115 µM), hits mostly inhibitors; 390,000 compounds, 1% hits; AID 588590
Target sequence (Q9UNA4 whole entry, looked up): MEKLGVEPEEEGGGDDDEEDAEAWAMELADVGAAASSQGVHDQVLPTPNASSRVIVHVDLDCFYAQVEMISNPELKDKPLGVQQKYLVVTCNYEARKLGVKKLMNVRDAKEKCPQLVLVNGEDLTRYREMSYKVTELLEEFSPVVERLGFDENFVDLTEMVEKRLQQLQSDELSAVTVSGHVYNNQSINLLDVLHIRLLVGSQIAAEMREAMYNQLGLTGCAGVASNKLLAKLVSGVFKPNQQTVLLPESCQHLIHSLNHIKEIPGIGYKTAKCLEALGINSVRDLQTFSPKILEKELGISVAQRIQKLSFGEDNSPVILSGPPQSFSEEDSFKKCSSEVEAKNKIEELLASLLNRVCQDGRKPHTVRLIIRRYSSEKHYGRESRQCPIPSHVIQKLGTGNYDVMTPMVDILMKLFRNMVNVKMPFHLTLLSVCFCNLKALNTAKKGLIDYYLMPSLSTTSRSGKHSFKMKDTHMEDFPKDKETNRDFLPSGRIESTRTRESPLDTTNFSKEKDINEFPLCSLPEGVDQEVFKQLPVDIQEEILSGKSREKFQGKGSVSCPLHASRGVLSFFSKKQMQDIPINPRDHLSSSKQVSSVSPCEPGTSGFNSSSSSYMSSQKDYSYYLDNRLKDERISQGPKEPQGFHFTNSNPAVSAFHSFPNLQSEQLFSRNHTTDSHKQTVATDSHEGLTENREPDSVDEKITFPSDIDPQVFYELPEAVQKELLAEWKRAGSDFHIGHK
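Fluorescent replication assay read twice, at 0 min and 10 min after adding 50 nM (final) substrate. Enzyme (10 nM) and compounds were first incubated 15 min at room temperature; enzyme-free buffer wells were negative controls.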
POLK inh – inhibitors of human DNA polymerase kappa | purified Pol kappa, fluorescent DNA synthesis assay, 10 min | Potency, µM (top dose mostly 107 µM), most hits filed as inhibitors | 400,000 compounds, 0.53% hits | AID 588579
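Kinetic fluorescence readout at 0 and 10 min followed reaction start with substrate at 50 nM final. Beforehand, enzyme (10 nM Pol kappa) stood 15 min with compound at room temperature; buffer-only wells were negative controls.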
FEN1 inh – human FEN1 inhibition. Recombinant FEN1 flap cleavage, fluorescence, 15 min. Potency, µM (top dose mostly 114 µM), actives largely listed as inhibitors. 390,000 compounds, 0.35% hits. AID 588795; further: nearly all actives have a fitted effect of over 65% in size
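Reaction started by adding substrate (50 nM final) to 10 nM enzyme after 15 min room-temperature compound preincubation. Reads at 0 and 15 min, with data normalized and fitted to a four-parameter Hill equation.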
POLB inh – inhibitors of human DNA polymerase beta; P06746; Pol beta primer extension/strand displacement, fluorescence kinetic; Potency, µM (titrated, usually from 114 µM), usual class: inhibitors; 340,000 compounds, 1.3% hits; AID 485314
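Kinetic readout of DNA synthesis with strand displacement by Pol beta. Compound and 10 nM enzyme sit 15 min at room temperature; 50 nM substrate starts the reaction, read immediately and at 10 min.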
Hits are given with their value; 0 = inactive; ? = inconclusive; - = no result shown; [ ] = another dose, or the depositor's remark. The call rests on the fitted dose curve; in most records, active means well fitted curve in the direction sought with a large enough effect; inconclusive means small, poorly fitted or top-dose-only effect, or another doubt; inactive means no such curve, though single readings can be large; an effect the other way counts as inactive or inconclusive.

SMILES	Pol eta inh	WRN inhibitor	POLI inh	POLK inh	FEN1 inh	POLB inh
Cc1ccc(S(=O)(=O)Nc2nc3ccccc3nc2Nc2cccc(S(=O)(=O)N3CCCC3)c2)cc1	0	?	7.1µM	?	0	0
O=C(O)c1ccc(N2Cc3ccccc3C2)cc1O	5.6µM	0	?	?	?	45µM
Clc1ccccc1OCc1nnc(-c2ccccc2Br)o1	0	0	0	0	0	0
Cc1ccc(S(=O)(=O)NCCC(=O)NC2CCCCC2C)cc1 (configuration not stated)	0	0	0	0	0	-
Cc1cccc(NC(=O)c2ccc(-n3c(C)nnc3C)cc2)c1	0	-	0	0	0	0
NC(CO)C(=O)NNCc1ccc(O)c(O)c1O (configuration not stated)	0	0[11.6 µM]	32µM	0	20µM	?
COc1ccc(-c2nn(-c3ccccc3)cc2C(=O)Nc2cccc(C(=O)O)c2)cc1[N+](=O)[O-]	0	?	0	0	?	35.5µM
CCn1c(=O)cc(OCC(=O)N2CCN(c3ccc(C)cc3)C(C)C2)c2ccccc21 (configuration not stated)	0	-	0	0	0	0
O=C(N/N=C/c1ccc([N+](=O)[O-])o1)c1sc2ccccc2c1Cl	?	0	20µM	50µM	40µM	?
O=C(Cn1c(O)c(/C=C2\C=Nc3ccc(Br)cc32)sc1=O)N1CCCC1	0	0	?	0	0	0
O=[N+]([O-])c1cccc(S(=O)(=O)Nc2nc3ccccc3nc2Nc2cccc(S(=O)(=O)N3CCCCC3)c2)c1	?	?	0	0	?	?
CC[N+](C)(C)c1ccc(/C=C/c2ccncc2)cc1	-	-	79.4µM	0	?	-
C[N+]1(C)[C@@H]2CC(OC(=O)C(O)(c3cccs3)c3cccs3)C[C@H]1[C@@H]1O[C@@H]12 (some centres not stated)	-	-	-	0[19.4 µM]	-	-
COc1cc(/C=C2\SC(=N)N(c3ccc(F)cc3)C2=O)ccc1O	0	0	0	0	0	?
O=C(O)CN1C(=O)/C(=C\c2ccccc2OCc2ccc(Cl)cc2)SC1=S	79.4µM	0	0	0	?	?
O=C(O)c1ccc(/C=C/C(=O)c2ccc3c(c2)OCCCO3)cc1	22µM	0[11.6 µM]	?	0	0	0
CS(=O)(=O)Nc1cccc(-c2nc(Nc3ccccc3)c3ccccc3n2)c1	-	-	-	0	-	-
COc1cc(/C=C/C(=O)N2CCCCC2=O)cc(OC)c1OC	-	-	-	0[19.4 µM]	-	-
O=C(O)c1ccc(CN2C(=O)CSC2=S)cc1	0	0	?	50µM	?	?
CC(=O)c1cccc(CN2CCCC(C(=O)Nc3ccc(-c4ccco4)cc3)C2)c1 (configuration not stated)	?	0	44.7µM	0	0	0
CCOc1cc(C(=O)OCC(=O)NCc2ccco2)cc(OCC)c1OCC	?	0	?	?	0	18µM
Cn1c(=O)n(-c2ccc3c(c2)OCO3)c2nc(-c3ccccc3)nc(C(N)=O)c21	?	-	0	0	0	6.31µM
CNCc1nc(-c2ccc[nH]2)c2cc(Cl)ccc2n1	-	-	0	0	?	-
CC(=O)CS(=O)(=O)c1ccc(Oc2ccc(S(=O)(=O)CC(C)=O)cc2)cc1	?	0	?	?	0	31.6µM
Cc1ccc(C(=O)Nc2onc3c2CCCC3)cc1	0	-	0	0	0	0
SMILES	Pol eta inh	WRN inhibitor	POLI inh	POLK inh	FEN1 inh	POLB inh
Cc1ccc(C(=O)N2C3C=CC(C3)C2(C(F)(F)F)C(F)(F)F)cc1 (configuration not stated)	0	0	0	0	0	0
Cc1ccc(C)c(N2CCN(C(=O)C3CCN(c4nc(-c5ccc(C(C)C)cc5)no4)CC3)CC2)c1	0	-	0	0	0	0
CCc1ccc2nc(N(CCCN(C)C)C(=O)c3ccc(S(=O)(=O)N(C)C4CCCCC4)cc3)sc2c1	0	0	0	?	79.4µM	0
Cc1ccnc2ccc([N+](=O)[O-])cc12	-	-	0	0	0	-
COc1ccc2c(c1)c1c(c(=O)n(-c3cccc(C)c3)c(=O)n1CC(=O)NCc1ccc(C)cc1)n2C	0	-	0	0	0	0
O=C(NC1CCCCC1)c1c[nH]c2ccc(S(=O)(=O)Nc3ccccc3F)cc2c1=O	?	-	?	0	0	25µM
NC(=O)COC(=O)c1cc(-c2ccco2)nc2ccccc12	44.7µM	0[11.6 µM]	?	?	?	?
CC1=NN(c2ccccc2)C(=O)/C1=C\c1ccc(Oc2ccc([N+](=O)[O-])cc2[N+](=O)[O-])cc1	50µM	0	1.8µM	0	0	0
CCOC(=O)c1c2c(n(-c3ccc(OC)cc3)c1C)C(=O)C(=O)c1ccccc1-2	3.16µM	0	8.91µM	0	0	-
CS(=O)(=O)c1nc(-c2ccc(F)cc2)cc(C(F)(F)F)n1	0	0	?	0	0	0
NC(=S)N=Nc1ccc(NN=C(N)N)cc1	0	?	?	?	50µM	0
O=C(O)CCCCCN1C(=O)/C(=C\c2ccc(-c3ccc(Cl)cc3)o2)SC1=S	?	0[11.6 µM]	35µM	79µM	0	?
COc1ccc(NC(=O)CCS(=O)(=O)c2ccc3c(c2)oc(=O)n3C)cc1	?	0[11.6 µM]	50µM	0	0	?
CCNC(=O)C1CC(=O)N(Cc2ccc3c(c2)OCO3)C(=Nc2ccc(F)cc2)S1 (configuration not stated)	0	0	0	0	0	?
O=C(N/N=C/c1cccc(O)c1)c1ccc(NC(=O)C2CCCCC2)cc1	0	0	?	0	0	32µM
O=S(=O)(NCCNCC=Cc1ccc(Br)cc1)c1cccc2cnccc12	-	-	0	0	0	-
c1ncc2snnc2n1	-	-	?	0	0	-
Fc1ccc(CCNc2ncnc3nc[nH]c23)cc1	-	-	0	0	0	-
Cc1noc(C)c1C(=O)N1CCC2(CC1)CN(c1ccccc1)C2	-	-	-	0	-	-
O=[N+]([O-])c1c(NCCCO)cc(SCc2ccco2)c2nonc12	0	0	0	0	?	50µM
Cc1cnc(NC(=O)C2COc3ccccc3O2)s1 (configuration not stated)	?	0	?	?	0	50.1µM
COC(=O)c1ccsc1NC(=O)c1cccc(OC)c1	0	0	89µM	0	0	0
COC(=O)c1cc2oc3ccccc3c2n1CC(=O)Nc1cccc(SC)c1	0	-	0	0	0	0
O=C(N/N=C/c1cc(Br)c(Br)o1)c1cccnc1	11µM	?	?	?	0	32µM
COc1ccc(Cl)cc1NC(=O)CSc1nnc2[nH]c(=O)cc(-c3ccccc3)n12	89.1µM	-	0	0	0	0
O=C(O)CC(NC(=O)C(c1ccccc1)c1ccccc1)c1ccco1 (configuration not stated)	0	0	0	0	0	0
